Experimental data as given in the supplement of paper PMC6555819.

Tests used:
Assay in all cases: PBM binding z-score (relative to random genomic background probes); higher = stronger binding; sequences stand for … in GC…GCGATTGACAGCGTAGAATGAAGG
[1] = tested on: PPARg:RXRa IVT, anti-PPARg (NR concentration 270 nM, RXRa partner concentration 90 nM)
Summary of the method: (§1)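 The probes on custom Agilent 4×180K protein-binding microarrays were double-stranded, with 34-nt variable regions bearing direct-repeat seeds, single-nucleotide variants, half-site ablations and random human genomic background sequences. Incubation lasted 1 h with ligand-free nuclear receptor dimers in PBS pH 7.4, 2% milk, 0.02% Triton X-100, 1 mM DTT, 0.2 mg/mL BSA and 0.4 mg/ml salmon testes DNA. Antibodies against each partner (one per run) detected bound dimers, and fluorescence scans were regression-normalized. Binding z-scores take the random background probes as reference.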

[2] = tested on: PPARg DBDmut:RXRa IVT, anti-PPARg (DBD mutation: PPARg1 K132A/R137A, NR concentration 270 nM, RXRa partner concentration 90 nM)
Summary of the method: as §1

[3] = tested on: PPARg DBDmut IVT, anti-PPARg (DBD mutation: PPARg1 K132A/R137A, NR concentration 270 nM)
Summary of the method: as §1

[4] = tested on: PPARg homodimer (NR concentration 180 nM)
Summary of the method: as §1

[5] = tested on: PXR:RXRa (NR concentration 270 nM, RXRa partner concentration 90 nM)
Summary of the method: as §1

[6] = tested on: PXR homodimer (NR concentration 270 nM)
Summary of the method: as §1

[7] = tested on: RARa:RXR (NR concentration 270 nM, RXRa partner concentration 90 nM)
Summary of the method: as §1

[8] = tested on: RARa homodimer (NR concentration 270 nM)
Summary of the method: as §1

[9] = tested on: RARb:RXRa (NR concentration 270 nM, RXRa partner concentration 90 nM)
Summary of the method: as §1

[10] = tested on: RARb homodimer (NR concentration 270 nM)
Summary of the method: as §1

[11] = tested on: RARg:RXRa (NR concentration 270 nM, RXRa partner concentration 90 nM)
Summary of the method: as §1

[12] = tested on: RARg homodimer (NR concentration 270 nM)
Summary of the method: as §1

[13] = tested on: RXRa DBDmut IVT, anti-RXR (DBD mutation: RXRa K156A/R161A, NR concentration 90 nM)
Summary of the method: as §1

[14] = tested on: RXRa homodimer (NR concentration 180 nM)
Summary of the method: as §1

[15] = tested on: THRa:RXRa (NR concentration 90 nM, RXRa partner concentration 90 nM)
Summary of the method: as §1

[16] = tested on: THRa homodimer (NR concentration 90 nM)
Summary of the method: as §1

[17] = tested on: VDR homodimer (NR concentration 270 nM)
Summary of the method: as §1

| Sequence | PBM binding z-score [1] | PBM binding z-score [2] | PBM binding z-score [3] | PBM binding z-score [4] | PBM binding z-score [5] | PBM binding z-score [6] | PBM binding z-score [7] | PBM binding z-score [8] | PBM binding z-score [9] | PBM binding z-score [10] | PBM binding z-score [11] | PBM binding z-score [12] | PBM binding z-score [13] | PBM binding z-score [14] | PBM binding z-score [15] | PBM binding z-score [16] | PBM binding z-score [17] |
| --- | --- | --- | --- | --- | --- | --- | --- | --- | --- | --- | --- | --- | --- | --- | --- | --- | --- |
| TCTGCTAGGTCAACGATGGTCAGTTAATCTGCTA | 4.08 | 0.247 | 0.848 | 1.07 | 1.88 | -0.482 | 2.17 | -0.966 | 4.04 | 3.26 | 4.12 | 4.95 | 0.834 | 2.5 | 2.93 | 0.73 | -0.183 |
| TCTGCTAGGTCATCGATGGTCAGCTAATCTGCTA | 4.24 | 0.105 | -0.541 | 0.22 | 1.81 | -0.703 | 2.07 | -1.04 | 4.02 | 3.19 | 3.79 | 4.88 | 1.53 | 2.73 | 3.33 | 0.553 | -0.0904 |
| CCTACTGGGCCAAAAAGTTCATTGATGCCGATAA | 2.64 | -1.13 | -0.236 | 1.35 | 2.98 | 9.58 | 1.23 | 0.294 | 2.24 | 2.64 | 1.48 | 1.8 | 1.51 | 0.748 | 0.849 | -0.23 | 4.38 |
| TAGCCTAGGTCATGGGCCAGTGTACCACGCGAAC | 3.43 | 0.332 | 0.203 | 1.42 | 1.6 | -0.511 | 2.86 | -0.252 | 4.01 | 3.09 | 4.41 | 4.65 | 0.252 | 3.76 | 3.13 | 1.23 | 0.706 |
| AACGAAAGGTCGAAGGTGAGTATACCCACCCGAA | 2.16 | 0.625 | -0.0943 | 0.991 | 3 | -0.293 | 4.48 | 0.698 | 3.79 | 2.48 | 4.5 | 3.96 | 1.05 | 5.29 | 2.16 | -0.462 | 0.527 |
| CAAACTAGGTCACTAAAGGTCAAAGTCGAATGAC | 8.98 | 4.79 | 2.9 | 5.36 | 6.84 | 2.87 | 7.45 | 3.41 | 5.53 | 5.66 | 7.43 | 7.86 | 2.41 | 7.61 | 5 | 2.19 | 3.72 |
| TACCCTAGGTCATTCAGGGGCCAGTATAGAAAGC | 3.23 | -0.205 | 0.64 | 2.57 | 2.68 | 0.936 | 3.65 | 0.569 | 4.13 | 3.8 | 6.19 | 5.02 | 1.56 | 3.18 | 3.65 | 1.29 | 1.84 |
| ATATGTAGGTTATCGGGTCATACAGTTTGCGCAT | 7.62 | 3.33 | 1.78 | 2.48 | 3.54 | 2.74 | 4 | 1.32 | 2.75 | 3.17 | 3.64 | 2.84 | 1.67 | 3.87 | 3.68 | 2.82 | 3.52 |
| ATTTGTAGGTTACATCCGGGTCATTCAGGCTATG | 6.29 | 3.31 | 2.1 | 3.38 | 4.12 | 4.01 | 4.19 | 2.72 | 2.77 | 3.43 | 4.18 | 2.41 | 1.3 | 3.47 | 3.85 | 3.39 | 4.18 |
| TACCCTAGGTCATTGGGCCAGTATAGTACGCATC | 4.36 | 0.464 | 0.484 | 1.89 | 1.94 | 0.578 | 2.56 | 0.228 | 3.87 | 3.25 | 4.13 | 4.3 | 1.87 | 3.19 | 3.08 | 1.37 | 1.77 |
| CCTACTGGGCCAAAGAGGTCATTGATGCCGATAA | 4.34 | -0.355 | -0.682 | 1.81 | 4.81 | 4.26 | 4.39 | 0.256 | 3.07 | 3.65 | 4.01 | 3.31 | 1.39 | 4.45 | 3.35 | 0.927 | 3.97 |
| CCAGACAGGTGAGAAGGTAACTCAGCCTCGATTA | 0.964 | -0.28 | -0.249 | 1.03 | 0.228 | 0.138 | 0.486 | 0.698 | 0.666 | 0.841 | 0.555 | 0.652 | 0.16 | 0.448 | 0.425 | 0.236 | 0.403 |
| TAGCCTAGGTCATTCAGGGGCCAGCATAGAAAGC | 2.78 | 0.63 | 0.0516 | 1.32 | 2.37 | -0.172 | 3.95 | -0.134 | 3.92 | 3.42 | 6.31 | 4.44 | 1.98 | 2.92 | 3.55 | 0.61 | 1.44 |
| GCTTACGGGTCCAAGGTTATAGCATGAATAGAAT | 0.338 | 0.865 | -0.558 | 0.0227 | 0.869 | 0.331 | 1.06 | 0.0844 | 0.932 | 0.871 | 0.631 | 0.599 | 2.18 | 0.914 | 1.34 | 0.551 | 1.97 |
| CCTACTCGGCCAAAAAGGTCATTGATGCCGATAA | 2.03 | -0.62 | -0.0585 | 3.26 | 4.83 | 3.27 | 4.83 | 1.71 | 4.07 | 4.59 | 4.7 | 4.45 | 1.13 | 4.82 | 3.33 | 1.22 | 2.91 |
| TCTAGTTGGTCACGGAGGGCACACACGACGGGTA | 2.85 | 0.649 | 0.752 | 1.2 | 1.11 | 0.255 | 1.01 | 0.42 | 2.35 | 2.28 | 2.15 | 2.4 | 0.575 | 1.35 | 1.03 | 0.258 | 0.915 |
| AGAATGAGGTTAAACGTAGATCAGGGAAGAAAGT | 3.75 | 1.56 | 1.02 | 1.3 | 1.73 | 0.319 | 2.69 | 0.469 | 2.23 | 1.19 | 2.9 | 1.54 | 2.08 | 3.22 | 2.55 | 0.549 | 1.04 |
| CGTCCAAGGTTAAGGTCAGTGAAAGAGACTCGAA | 2.04 | -0.847 | -0.494 | 3.1 | 2.73 | 1.01 | 3.56 | 0.781 | 4.16 | 3.58 | 4.2 | 4.7 | 1.71 | 3.45 | 3.83 | 3.83 | 1.79 |
| ATATGTAGGTTAGCTGGGGTCATTCACACTAGGC | 6.11 | 2.75 | 2.29 | 3.1 | 6.36 | 4.2 | 5.41 | 1.89 | 2.85 | 3.87 | 4.14 | 3.12 | 1.95 | 5.25 | 5.01 | 3.56 | 5.37 |
| AGTCAAAGTTTATCTAGGTAACGTAAGATATGCT | 4.84 | 1.23 | 1.54 | -0.0246 | 0.694 | 0.675 | 0.503 | 0.429 | 1.93 | 0.612 | 1.12 | 1.41 | 1.93 | 0.551 | 1.6 | -0.0604 | 1.31 |
| GCTTACAGGTCAAAGGTTATAGCATGAATAGAAT | 6.3 | 2.55 | 3.43 | 3.21 | 6.17 | 0.923 | 7.96 | 0.992 | 4.93 | 3.69 | 7.18 | 5.44 | 2.31 | 9.21 | 4.11 | 0.393 | 1.47 |
| CCTAGTTGTTCAGGAGGTCACACACCGGATATGA | 2.97 | 1.15 | 0.86 | 3.91 | 4.18 | 2.15 | 4.4 | 2.25 | 3.62 | 4.15 | 4.48 | 4.35 | 1.15 | 4.73 | 3.62 | 2.81 | 3.5 |
| CGAACTAGGTCATCCAGGTCAGTGAATACATTGA | 8.34 | 6.69 | 1.38 | 4.66 | 3.99 | 7.58 | 3.63 | 1.17 | 4.3 | 4.14 | 4.85 | 5.61 | 2.52 | 3.47 | 4.21 | 2.83 | 3.77 |
| TCTAGTTGGTCACGGAGGTCACAAACGACGGGTA | 3.96 | 0.857 | 0.878 | 2.5 | 4.3 | 1.25 | 4.32 | 1.68 | 3.66 | 4.21 | 4.49 | 5 | 0.949 | 4.62 | 3.39 | 2.07 | 2.78 |
| AATACAGGGTCATCGTACGCCAGAGTACGCACAG | 4.44 | 3.9 | 1.45 | 3.42 | 4.53 | 0.995 | 5.47 | 1.81 | 4.45 | 3.46 | 5.65 | 4.81 | 3.46 | 6.92 | 3.87 | 1.73 | 4.17 |
| CGTCCAAGGTCATTGGAGGTCAGTGAAGACAGAT | 4.79 | 0.319 | -0.697 | 5.59 | 7.17 | 8.63 | 6.25 | 2.43 | 5.56 | 5.54 | 7.03 | 7.55 | 4.46 | 6.96 | 5.19 | 3.37 | 5.22 |
| CAAACTAGGTCACAGTGGTCAAAGTCCGTGCGTA | 9.05 | 2.06 | 1.68 | 2.21 | 2.03 | -0.0834 | 2.51 | 0.000573 | 4.08 | 3.62 | 4.19 | 5.18 | 1.51 | 3.32 | 3.17 | 1.43 | 1.23 |
